Experimental findings from publication PMC12136788 are described below.

Sequences and labels used below:
T1: UNK ZnF1-3 (human, UniProt Q9C0B0 31-174)
T1 sequence: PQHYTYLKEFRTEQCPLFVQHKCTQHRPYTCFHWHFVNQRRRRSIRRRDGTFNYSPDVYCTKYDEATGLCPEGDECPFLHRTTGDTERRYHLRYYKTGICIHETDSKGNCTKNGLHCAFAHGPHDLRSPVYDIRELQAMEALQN

B1: 40924096_40924216_925_3pUTR_ENSMUSG00000028423_ENSMUST00000098143|mouse|control|control (ssRNA)
RNA: GGGAGUUCUACAGUCCGACGAUCUCGUUGGUCUUUCUCUAAGAUUAUCCUUUGGAAUGGGGGACAUGUUGGUUUUGGGCCCUGCAUUUAUAUGCCGCUGACUCUCCUGUUUUGGUGGGUUCCUGCCUGGCCGUGGUCUGGCCCCAACAGAGGAUUGAGCAUCA
B2: chr14:89307221:89307222:+_ENSG00000165533_ENST00000346301|hu_mus|hu_hu_hu_mus_False|98_98 (ssRNA)
RNA: GGGAGUUCUACAGUCCGACGAUCUCCUGUUUGGUUAGUUCCAGGGAGCUUCAAAGAUGUGCCAGGGCGUGGGACCUGAGCAAUAGCAUUUUCAUCCAGGAUCAUUUCAGCAAUUCCUUCCUGGUCCACAUCAAUUUCAUCUAUCAACAGAGGAUUGAGCAUCA
B3: chr7:151048522:151048523:+_ENSG00000013374_ENST00000566856|hu_mus|motif|central (ssRNA)
RNA: GGGAGUUCUACAGUCCGACGAUCCUGUUUCUUAUUUAUUACGAUCUUGAUGUAAUUUUCUUGAAAUCCGAAAGUUUCAGCGGUUUGACACCUCAGGUCUCUACCAGUGACAUGCAAGCGGGUCUCCAACAAGCUUUUCUUAUCCAACAGAGGAUUGAGCAUCA
B4: chr18:33597908:33597909:-_ENSMUSG00000042834_ENSMUST00000171533|mus_mus|FALSE|FALSE (ssRNA)
RNA: GGGAGUUCUACAGUCCGACGAUCUACAUCAAAAGAGUACAUGGGUAAAAUAUAGAUAUACAGACAAUUGAUGAACAUAAACUACUAGGCUUGUUACAUCUAAAUGAAGAAAAAAAAAAACCGUGGGGGGGACUCUCAGCCUCUCAACAGAGGAUUGAGCAUCA
B5: chr2:29001751:29001752:+_ENSG00000213639_ENST00000296122|perfect_dup|motif|central (ssRNA)
RNA: GGGAGUUCUACAGUCCGACGAUCAGCCAAUAGCAAACAAAUGGUUUCCAAAGACUGCUUUCCUCUGUCCACAUAAUCUCCGGAGAAAAGAUAGUUGGCUUCUGGUGGGAAACCUCCAUAUUCAAAUAAUCUCAGUAAAUCUGUCAACAGAGGAUUGAGCAUCA
B6: chr18:33597908:33597909:-_ENSMUSG00000042834_ENSMUST00000171533|mus_mus|motif|central (ssRNA)
RNA: B4 RNA with U82G, A83G, U85G, A86G
B7: chr2:160775391:160775392:-_ENSMUSG00000057133_ENSMUST00000039782|mus_hu|motif|central (ssRNA)
RNA: GGGAGUUCUACAGUCCGACGAUCAAUGAGUCCAGGAGAUACUCCUGGGAUGAGAAAUGGGUUAAAAGCCACAGGACGGCGGGUAGUUAUUGCAGGUUCAGACUGAUCAGAAAAUGGACCUGGACCAGGCUUGUCCUCAGCUAACAACAGAGGAUUGAGCAUCA
B8: chr2:160775391:160775392:-_ENSMUSG00000057133_ENSMUST00000039782|mus_hu|FALSE|FALSE (ssRNA)
RNA: B7 RNA with G77U, G78A, G80U, G81A
B9: chr1:38489269:38489270:+_ENSG00000183520_ENST00000537711|hu_hu|FALSE|FALSE (ssRNA)
RNA: GGGAGUUCUACAGUCCGACGAUCUUUGAAGUUACUAGAAAACGACAACAGAUUUUUGAUACAGAAUGACAAGGCUUAUCUAUAACACGUCAACGUUUUCGACGACUCUGAAAUUUAUAAAUAGCUGGGGAGUUCACCGUUUCUCAACAGAGGAUUGAGCAUCA

Positions count from the first letter of the chain named. The full ranking holds about 24,000 sequences; the median of “enrichment r” is about 0.99, and the highest 2% start at about 3.7. Many of the other results were omitted from the sample, so the highest values are more common in it than they were.

For this experiment, the target named is T1, UNK ZnF1-3. The experiment is described as follows: nsRBNS (natural sequence RNA bind-n-seq); RBNS binding buffer (assumed for nsRBNS): 25 mM Tris pH 7.5, 150 mM KCl, 3 mM MgCl2, 0.01% Triton X-100, 500 ug/ml BSA, 20 U/ml SUPERase-In, 4 C; UNK is unkempt and MSI1 is Musashi-1; names of the RNAs are library labels; protein concentration not given here; high values mean tight binding.
B1 had a binding signal of 0.527 enrichment R.
As for B2, the binding signal came to 0.79 enrichment R.
In turn, B3 registered a binding signal of 0.692 enrichment R.
B4 returned a binding signal of 7.83 enrichment R.
B5 had a binding signal of 1.36 enrichment R.
With B6, the binding signal was 6.83 enrichment R.
B7 showed a binding signal of 1.1 enrichment R.
The value for B8 was 0.911 enrichment R; that for B9 was 1.2 enrichment R.
